According to PubChem BioAssay AID504834 (National Center for Advancing Translational Sciences (NCATS), 2011):
“And” between values parts separate entries of the source, which are not always exact repeats. Identical values can stand only once. The campaign covered roughly 320,000 compounds. About 22,000 (6.9%) were called active. A call without a number means that no potency is given here. About 27% were inconclusive and are not listed. Calls follow the shape of the dose curve; as a rule, active = well fitted inhibition curve with a large enough effect; inconclusive = small, poorly fitted or top-dose-only effect, or another doubt; inactive = no such curve, though single readings can be large or run the other way. Many of the other results were omitted from the sample, so actives are more common in it than they were.

Assay: Primary qHTS for delayed death inhibitors of the malarial parasite plastid, 96 hour incubation
Settings: P. falciparum luciferase reporter growth; series mostly up to 28.7 µM
Summary of the method: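 Plates of compound plus infected erythrocytes (2% hematocrit, 0.05% parasitemia final) incubate 96 hours, 37 C, 5% CO2. Detection reagent added; reduced luminescence from the parasites' luciferase reporter flags inhibition.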
Potency is read from the fitted curve at half-maximal effect.

Compound	Potency
O=C(NCCS(=O)(=O)NCc1ccc(Cl)cc1)c1ccccc1	inactive
O=C(c1ccc[nH]c1=S)N1CCN(S(=O)(=O)c2ccc(Br)cc2Cl)CC1	inactive
COc1cccc(CNS(=O)(=O)c2ccc3c(c2)CC(C)N3C(=O)C2CCC2)c1 (centres undefined)	inactive
O=C(Nc1nnc(S(=O)(=O)N2CCOCC2)s1)c1cccc(Br)c1	inactive
Cc1ccc(OCC(=O)Nc2ccc(C(=O)O)cc2NC(=O)COc2ccc(C)c(C)c2)cc1C	inactive
CCOc1cc(/C=N/Nc2cc(C)nc3ccc(C)cc23)ccc1O	inactive
CC1CN(C(=S)Nc2cccc(F)c2)CC(C)O1 (centres undefined)	inactive
COCCNC(=O)NC(=O)COC(=O)C1(c2ccc(Cl)cc2)CC1	inactive
COc1ccc(NC(=S)Nc2ccccc2Cl)cn1	inactive
O=S(=O)(NCCc1ccc(Cl)cc1)c1cccs1	inactive
O=C(O)Cc1csc(-c2cccc(Oc3ccccc3)c2)n1	inactive
Cc1ccc(CNC(=O)Cn2c(=O)c3sccc3n(Cc3cccc([N+](=O)[O-])c3)c2=O)cc1	8.28 µM (active)
COc1ccc(S(=O)(=O)Nc2cc(C)on2)cc1NC(C)=O	inactive
N#Cc1c(-c2ccccc2)c(-c2ccccc2)n[nH]c1=O	inactive
CN(CC(=O)Nc1ccc(F)c(F)c1F)C(=O)Cn1cnc2c1c(=O)n(C)c(=O)n2C	inactive
Cc1cc(C(=O)N/N=C/c2ccccc2[N+](=O)[O-])c(C)o1	inactive
Cc1ccc(S(=O)(=O)CCC(=O)OCC(=O)N(C)C2CCS(=O)(=O)C2)cc1 (centres undefined)	inactive
Cn1c(N)c(C(=O)COC(=O)COc2ccc(Cl)cc2)c(=O)n(C)c1=O	inactive
O=C(Cc1c(F)cccc1Cl)N1CCN(C(=O)c2ccco2)CC1	inactive
COC(=O)c1ccc2c(C(C)(C)O)c(C(C)(C)O)[nH]c2c1	inactive
Cn1cc(CCC(=O)N2CCCC(C(=O)c3ccc(C(C)(C)C)cc3)C2)cn1 (centres undefined)	inactive
COc1ccc(CNC(=O)c2ccc(Br)s2)cc1OC	inactive
CS(=O)(=O)c1ccccc1C(=O)Nc1ccc2sccc2c1	inactive
C/C=C/c1ccc(OCCCCN2CCC(C)CC2)c(OC)c1	5.22 µM (active)
Cn1cc(Cl)c(C(=O)NNC(=S)Nc2cccc(Cl)c2)n1	inactive
COCC(C)OC(=O)c1c(N)n(CCCN2CCOCC2)c2nc3ccccc3nc12 (centres undefined)	inactive

Compound	Potency
COc1ccc(OC)c(/C(C)=N\NC(=O)c2cc3cc(Cl)ccc3n2C)c1	inactive
COc1ccc(NC(=O)CN(C)CC(=O)Nc2cccc(C(F)(F)F)c2)cc1	inactive
Oc1c(Cl)cc(Cl)c(Cl)c1Cc1c(O)c(Cl)cc(Cl)c1Cl	12 µM (active) and 9.28 µM (active)
NC(=O)c1c(NC(=O)c2ccccc2)sc2c1CCCC2	inactive
Cc1ccccc1NC(=O)C1CCCN(C(=O)NCc2ccccc2)C1 (centres undefined)	inactive
O=C(O)c1cc([N+](=O)[O-])c(Nc2cccc3ccccc23)c([N+](=O)[O-])c1	3.29 µM (active)
CCOc1ccc(C(C)=O)cc1COC(=O)CNC(=O)c1cccs1	inactive
CSc1ccc(-c2c(C#N)c(N)nc3c2c(C)nn3-c2ccccc2)cc1	2.08 µM (active)
CC(CN1CCCCC1)c1ccccc1 (centres undefined)	inactive
COC(=O)CCC(=O)N1CCCC(CO)(Cc2ccccc2)C1 (centres undefined)	0.37 µM (active)
CCOc1cc(C(C(=O)NCC2CCCO2)N(C(=O)Cn2nnc3ccccc32)c2cccc(OC)c2)ccc1O (centres undefined)	inactive
Cc1nc2ccccc2n1CC(O)c1ccccc1 (centres undefined)	inactive
CC(Oc1ccc(F)cc1)C(=O)Nc1cc(S(=O)(=O)N2CCOCC2)ccc1N1CCN(C)CC1 (centres undefined)	inactive
CC(C)CNc1ncnc2c1cnn2Cc1ccc(Cl)cc1	11.7 µM (active)
N#Cc1ccsc1NC(=O)CN1CCN(S(=O)(=O)c2cc(Cl)ccc2Cl)CC1	4.15 µM (active)
CCCCc1nc(SCC(=O)Nc2nnc(C(C)C)s2)n[nH]1	inactive
COC(=O)c1cc(NC(=O)c2cccnc2)ccc1N1CCOCC1	inactive
O=S(=O)(Oc1ccccc1C(=S)N1CCOCC1)c1ccc(Cl)cc1	inactive
C=CCn1c(=O)c(C(=O)NCc2ccc3c(c2)OCO3)c(O)c2ccccc21	inactive
CC(Sc1nnc(-c2cccs2)n1C1CC1)C(=O)NCC1CCCO1 (centres undefined)	inactive
O=C(Nc1ccc(S(=O)(=O)Nc2nccs2)cc1)c1cccc(S(=O)(=O)N2CCOCC2)c1	11.7 µM (active)
COc1cccc(/C=C/C(=O)OCC(=O)N2CCN(c3ccccc3)CC2)c1	inactive
C=CCC1(CC=C)CCCN1C(=O)CC1C(=O)NCCN1Cc1ccccc1OC (centres undefined)	10.4 µM (active)
CCOc1ccc(NC(=O)c2ccc(NC(=O)CN3C(=O)C(=O)N(CC(C)C)C3=O)cc2)cc1	inactive
COc1cccc(N2CCN(CC(=O)Nc3ccnn3C3CCCC3)CC2)c1	inactive
CCCN1C2CCCC1CC(NC(=O)c1cccc(OC)c1)C2 (centres undefined)	inactive

Compound	Potency
CCOC(=O)C1=C(C)NC2=C(C(=O)CC(C)(C)C2)C1c1ccsc1 (centres undefined)	7.38 µM (active)
CCN(CC(=O)Nc1cc(Cl)ccc1C)C(=O)Cn1c(=O)cnc2ccccc21	inactive
Cc1cc(C(=O)OCC(=O)Nc2ccccc2Cl)c(C)o1	inactive
COc1cc(OC)cc(C(=O)NCC(=O)N2CCCCCCC2)c1	inactive
O=[N+]([O-])c1ccc2c(c1)C(O)n1nc(-c3ccccc3)nc1S2 (centres undefined)	inactive
O=C(COC(=O)c1ccc(Cl)nc1)NCc1cccs1	2.33 µM (active)
COc1ccc(N2CCN(CCNC(=O)Nc3cc(Cl)ccc3Cl)CC2)cc1	5.22 µM (active)
CC(C)CC(=O)Nc1cc(C(F)(F)F)ccc1N1CCOCC1	inactive
CC[C@]1([C@H]2O[C@@H]([C@@H]3O[C@](O)(CO)[C@@H](C)C[C@H]3C)C[C@H]2C)CC[C@@H]([C@]2(C)CC[C@@]3(C[C@@H](O)[C@@H](C)[C@@H]([C@H](C)[C@H](OC)[C@H](C)C(=O)O)O3)O2)O1	0.019 µM (active)
COc1ccc(CCNC(=O)CCC(=O)NC2CCCCC2)cc1OC	inactive
CCOC(=O)c1c(CNCc2ccccc2F)c2sc(C)cc2n1C	inactive
COCCCNC(=O)Cc1ccc(-n2c(C)nc3cccnc32)cc1	inactive
COc1ccc(N2CCN(C(=O)c3ccc(N4CCCCS4(=O)=O)cc3)CC2)cc1	inactive
O=C(COC(=O)c1cccs1)Nc1ccccc1Cl	inactive
COc1ccc2ccn(C)c2c1	inactive
O=C(COc1nsnc1N1CCOCC1)Nc1ccccc1Cl	inactive
O=S1(=O)CCN(Cc2ccccc2Cl)CC1	inactive
CCc1sc(C(=O)N2CCN(CC(=O)Nc3cccc(F)c3)CC2)cc1C	inactive
Cc1ccc(NC(=O)C2CCCN(S(=O)(=O)c3c(C)noc3C)C2)c(C)c1 (centres undefined)	inactive
Cc1nc(COc2cc3oc(=O)cc(C)c3cc2Cl)cs1	inactive
CC(C)Cn1c(=O)c2ccccc2n2c(CCC(=O)NCc3ccccn3)nnc12	13.1 µM (active)
COC(=O)C(C)n1cnc2c(nnn2-c2cccc(Cl)c2)c1=O (centres undefined)	inactive
O=C(c1c(F)cccc1F)N1CCN(c2ncc(Br)cn2)CC1	inactive
Cc1cccc(OCC(O)CN2CCN(S(=O)(=O)c3ccc(C)cc3C)CC2)c1 (centres undefined)	6.57 µM (active)
COc1cc(-c2c(-c3ccc4c(c3)OCO4)noc2C)ccc1F	inactive
Cc1nn(C)c(C)c1NS(=O)(=O)c1ccc(OC(F)(F)F)cc1	inactive

Compound	Potency
CC(NC(=O)c1ccco1)c1ccc2c(c1)OCO2 (centres undefined)	inactive
COc1ccccc1CN(C)C(=O)c1cc2ccccc2o1	inactive
COc1ccc(N2CCN(C(=O)C3CCN(S(=O)(=O)c4ccc(C)cc4)CC3)CC2)cc1	inactive
Cc1ccc2cc(C#N)c(NCCNC(=S)NCCCN3CCOCC3)nc2c1	inactive
Cc1c(C(=O)Nc2ccccn2)oc2ccc(Br)cc12	inactive
CC(C)(C)c1ccc(CN2C(=O)c3ccccc3S2(=O)=O)cc1	inactive
COc1cccc(CCNC(=O)c2cccc(NC(=O)C3=C(C)OCCS3)c2)c1	11.7 µM (active)
O=C1CCC(C(=O)N2CCCCO2)CN1Cc1cccc(C(F)(F)F)c1 (centres undefined)	inactive
COc1cc(NC(=O)NCC2CCN(Cc3ccc(C)cc3)CC2)cc(OC)c1OC	10.4 µM (active)
CCCCn1c(SCC(=O)N2CCCC2=O)nc2cc(S(N)(=O)=O)ccc21	inactive
COc1ccc(N2CCN(S(=O)(=O)c3cc(Br)cnc3N)CC2)cc1	inactive
O=C(Cc1cccs1)Nc1cccc(-c2nc3ccccc3[nH]2)c1	inactive
CC1(C)NC(=O)N(CC(=O)N2CCN(S(=O)(=O)c3ccccc3F)CC2)C1=O	inactive
CC(=O)Nc1ccc(NC(=O)COc2ccccc2C(=O)Nc2cccc(Cl)c2Cl)cc1	inactive
O=C(c1ccccc1)N1CCN(C(=O)c2cc3nc(-c4ccccc4)cc(C(F)(F)F)n3n2)CC1	inactive
COc1ccc(Cc2nnc(SCC(=O)Nc3ccc(C)c(Cl)c3)[nH]c2=O)cc1	inactive
COc1ccc(S(=O)(=O)NC(C)C)cc1C(=O)NC1CCCCC1	inactive
O=C(NCCCn1ccnc1)c1cc2c(s1)CCCC2	inactive
CN(C)c1cccc(C(=O)N2CCC(n3nccc3NC(=O)C3CCOC3)CC2)c1 (centres undefined)	inactive
COc1ccc(N2CCC(N3CCN(C)C(CCO)C3)CC2)cc1 (centres undefined)	14.7 µM (active)
O=C(O)Cn1c(Cc2ccccc2)nc2ccccc21	inactive
CCCCC(NS(=O)(=O)c1ccc(C)cc1)C(=O)Oc1ccc2c3c(c(=O)oc2c1)CCC3 (centres undefined)	inactive
COCCNC(=S)N(Cc1cccnc1)Cc1ccc(OC)c(OC)c1	inactive
CCn1c(SCC(=O)NC2CC2)nnc1-c1ccncc1	inactive
CCCCCCC(=O)Nc1nc(C)c(-c2csc(Nc3cccc(OC)c3)n2)s1	7.38 µM (active)
O=C(Cc1nc2ccccc2[nH]c1=O)c1ccc(Cl)cc1	inactive
